In PubChem BioAssay (Tox21):
Inconclusive results are not listed. The source made the active and inactive calls. Unless noted, the call rests on the fitted dose curve; in most records, active means well fitted curve in the direction sought with a large enough effect in the repeat runs; inconclusive means weak or mixed curves; inactive means no such curve, though single readings can be large; an effect the other way counts as inactive or inconclusive.

What was measured:
[1] = biological target: Progesterone receptor (Homo sapiens) (UniProt P06401); test: qHTS assay to identify small molecule antagonists of the progesterone receptor (PR) signaling pathway (AID 1346795; active means well fitted inhibition curve with a large enough effect in the signal ratio in the repeat runs, not every such curve was filed as active; the % refers to the signal ratio; further: potency means the concentration at half of the fitted maximal effect)
Summary of the method: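 Beta-lactamase reporter, HEK293T PR-UAS-bla line; 2% charcoal-stripped FBS; 6 hr pre-incubation, 37C/5% CO2. Compound + R5020 1 nM final, 16 hr. LiveBLAzer B/G FRET substrate, 2 hr RT; fluorescence intensity read.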

[2] = qHTS assay to identify small molecule antagonists of the progesterone receptor (PR) signaling pathway - cell viability counter screen (AID 1346798); further: nearly all actives have a fitted effect of over 50% in size; further: potency means the concentration at half of the fitted maximal effect; on activity change, negative = cytotoxicity: series mostly up to about 92 µM
Summary of the method: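 Luminescence readout (CellTiter-Glo, 30 min, RT) of viability in PR-UAS-bla HEK293T cells exposed to compound and R5020 agonist for 16 hr at 37C, 5% CO2; run in the same wells as the beta-lactamase reporter read.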

[3] = qHTS assay to identify small molecule agonists of the progesterone receptor (PR) signaling pathway - cell viability counter screen (AID 1346799; calls by dose curve; further: nearly all actives have a fitted effect of over 45% in size; further: potency means the concentration at half of the fitted maximal effect)
Summary of the method: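 HEK293T PR-UAS-bla, 3,000 cells/well, 2% charcoal-stripped FBS; 6 h settle, compound 16 h at 37C/5% CO2; LiveBLAzer 2 h RT, then CellTiter-Glo 30 min RT, luminescence read.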

[4] = qHTS assay to identify small molecule antagonists of the TGF-beta/Smad signaling pathway - cell viability counter screen (AID 1346824); further: nearly all actives have a fitted effect of over 50% in size
Summary of the method: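 SBE-bla HEK 293T cells, incubated overnight, then compound plus 0.25 ng/mL TGF-beta1 (stock added) for 5 hr at 37 C. Viability was read in the same wells by CellTiter-Glo luminescence after 30 min at room temperature.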

[5] = qHTS assay to identify small molecule agonists of the TGF-beta/Smad signaling pathway - cell viability counter screen (AID 1346829); further: top concentration of the series differs between compounds; nearly all actives have a fitted effect of over 45% in size
Summary of the method: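 Tox21 qHTS format: SBE-bla HEK 293T cells treated with DMSO-dissolved compounds for 5 hr; CellTiter-Glo luminescence after 30 min at room temperature.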

[6] = qHTS assay to identify small molecule agonists of the TGF-beta/Smad signaling pathway (AID 1346859; active means well fitted activation curve with a large enough effect in the signal ratio in the repeat runs, not every such curve was filed as active; the % refers to the signal ratio; further: series mostly up to about 77 µM)
Summary of the method: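 Read-out: fluorescence at 460 and 530 nm (405 nm excitation) after a 2 hr room-temperature incubation with beta-lactamase FRET substrate. SBE-bla HEK 293T cells had been treated with test compounds for 5 hr at 37 C.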

[7] = biological target: Thyrotropin-releasing hormone receptor (Homo sapiens) (UniProt P34981); test: qHTS assay to identify small molecule antagonists of the thyrotropin-releasing hormone receptor (TRHR) signaling pathway (AID 1346877; active means well fitted inhibition curve with a large enough effect in the repeat runs, not every such curve was filed as active; further: series mostly up to about 51 µM)
Summary of the method: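 Following an 18 h incubation at 37 °C and a 2 h calcium dye load, TRHR-HEK293 cells were exposed to compound (5 min, room temperature) and challenged with TRH, 1 nM final.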

[8] = biological target: Thyrotropin-releasing hormone receptor (Homo sapiens) (UniProt P34981); test: qHTS assay to identify small molecule agonists of the thyrotropin-releasing hormone receptor (TRHR) signaling pathway (AID 1346891; calls by dose curve;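 further: HEK293 cells expressing TRHR with calcium dye readout; series mostly up to about 58 µM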)
Summary of the method: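 HEK293/TRHR cells, 1500 per well, 18 h 37 °C; Ca dye 2 h 37 °C; pin-tool compound addition (agonist mode); kinetic fluorescence 3 min, 1 s reads; 15 concentrations, triplicate.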

[9] = Human pregnane X receptor (PXR) small molecule agonists, qHTS cell viability counter screen (AID 1346977); further: nearly all actives have a fitted effect of over 50% in size
Summary of the method: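 Fluorescence read-out (CellTiter-Fluor) of viability in PXR-Luc HepG2 cells, multiplexed with the luciferase agonist read. Compounds in DMSO added after 5hr plating; 24hr total exposure at 37C, 5% CO2.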

[10] = Caspase-3/7 induction in HepG2 cells by small molecules, qHTS assay (AID 1346978); further: nearly all actives have a fitted effect of over 15% in size
Summary of the method: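 Wild-type HepG2 cells, 2,000/well, settled 5 hr at 37 C and 5% CO2, then compound-treated for 17 hr; caspase-3/7 activity read by luminescent Caspase-Glo 3/7 after 30 min at room temperature.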

[11] = Caspase-3/7 induction in CHO-K1 cells by small molecules, qHTS cell viability counter screen (AID 1346979); further: nearly all actives have a fitted effect of over 35% in size; further: potency means the concentration at half of the fitted maximal effect
Summary of the method: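 CHO-K1 wt, 1,500 cells/well; 5hr pre-incubation 37C/5% CO2; compound pin transfer (DMSO); 16hr exposure; CellTiter-Fluor added, 1hr, fluorescence read.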

[12] = Caspase-3/7 induction in CHO-K1 cells by small molecules, qHTS assay (AID 1346980); further: nearly all actives have a fitted effect of over 15% in size
Summary of the method: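 Wild-type CHO-K1 cells exposed to compounds for 17hr at 37 C, 5% CO2. Caspase-3/7 activity then measured by Caspase-Glo 3/7 luminescence after 30min at room temperature.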

[13] = Caspase-3/7 induction in HepG2 cells by small molecules, qHTS cell viability counter screen (AID 1346981); further: series mostly up to about 92 µM; nearly all actives have a fitted effect of over 30% in size
Summary of the method: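 Viability determined by CellTiter-Fluor fluorescence in HepG2 wells also used for the luminescent Caspase-Glo 3/7 read. Compounds were present for 16 hr at 37 C, 5% CO2 before reagent addition.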

[14] = biological target: Nuclear receptor subfamily 1 group I member 2 (Homo sapiens) (UniProt O75469); test: Human pregnane X receptor (PXR) small molecule agonists, qHTS assay (AID 1346982); further: nearly all actives have a fitted effect of over 35% in size; further: potency means the concentration at half of the fitted maximal effect
Summary of the method: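 Compound-induced hPXR transactivation of a CYP3A4 luciferase reporter was scored in HepG2 PXR-Luc cells over 24 hr at 37 C, 5% CO2, by luminescence.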

[15] = biological target: Cytochrome P450 2D6 (Homo sapiens) (UniProt P10635); test: Cytochrome P450 Family 2 Subfamily D Member 6 (CYP2D6) small molecule antagonists: luciferase reporter qHTS assay (AID 1671196); further: nearly all actives have a fitted effect of over 50% in size; further: potency means the concentration at half of the fitted maximal effect; on activity change, negative = inhibition: series mostly up to about 120 µM
Summary of the method: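 Each well received CYP2D6 with its proluciferin substrate and chemical, sat 10 min, then got NADPH regeneration solution for 1 h at room temperature. Luminescence in RLU served as the activity measure.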

[16] = biological target: Cytochrome P450 2C19 (Homo sapiens) (UniProt P33261); test: Cytochrome P450 Family 2 Subfamily C Member 19 (CYP2C19) small molecule antagonists: luciferase reporter qHTS assay (AID 1671197); further: nearly all actives have a fitted effect of over 65% in size; further: potency means the concentration at half of the fitted maximal effect; on activity change, negative = inhibition: series mostly up to about 120 µM
Summary of the method: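 Relative luminescence units recorded 20 min after the detection reagent stopped a 1 h, 37C CYP2C19 reaction on proluciferin substrate, which was started by NADPH regeneration following 10 min room-temperature compound preincubation; ketoconazole positive control.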

[17] = biological target: Cytochrome P450 2C9 (Homo sapiens) (UniProt P11712); test: Cytochrome P450 Family 2 Subfamily C Member 9 (CYP2C9) small molecule antagonists: luciferase reporter qHTS assay (AID 1671198); further: nearly all actives have a fitted effect of over 50% in size; further: potency means the concentration at half of the fitted maximal effect; on activity change, negative = inhibition: series mostly up to about 120 µM
Summary of the method: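 P450-Glo proluciferin substrate with CYP2C9 enzyme; 10 min RT preincubation, then NADPH regeneration 1 h at 37C; luciferin detection reagent 20 min RT, luminescence in relative luminescence units.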
On the % scale 0 is the no-effect control and ±100 the full control effect.

Sequence of Nuclear receptor subfamily 1 group I member 2 (Homo sapiens) (O75469 whole entry, looked up): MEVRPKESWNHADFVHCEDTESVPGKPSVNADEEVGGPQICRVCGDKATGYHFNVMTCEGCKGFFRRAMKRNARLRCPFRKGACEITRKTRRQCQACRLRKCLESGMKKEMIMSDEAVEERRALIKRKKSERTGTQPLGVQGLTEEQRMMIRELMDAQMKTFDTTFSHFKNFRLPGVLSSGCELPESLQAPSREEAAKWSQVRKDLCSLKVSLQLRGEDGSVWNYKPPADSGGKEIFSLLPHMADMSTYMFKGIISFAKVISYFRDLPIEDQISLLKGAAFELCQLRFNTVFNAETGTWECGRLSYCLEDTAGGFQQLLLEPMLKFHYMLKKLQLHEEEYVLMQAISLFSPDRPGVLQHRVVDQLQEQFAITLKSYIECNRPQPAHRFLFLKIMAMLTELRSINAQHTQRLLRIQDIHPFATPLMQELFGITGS
Sequence of Progesterone receptor (Homo sapiens) (P06401 whole entry, looked up): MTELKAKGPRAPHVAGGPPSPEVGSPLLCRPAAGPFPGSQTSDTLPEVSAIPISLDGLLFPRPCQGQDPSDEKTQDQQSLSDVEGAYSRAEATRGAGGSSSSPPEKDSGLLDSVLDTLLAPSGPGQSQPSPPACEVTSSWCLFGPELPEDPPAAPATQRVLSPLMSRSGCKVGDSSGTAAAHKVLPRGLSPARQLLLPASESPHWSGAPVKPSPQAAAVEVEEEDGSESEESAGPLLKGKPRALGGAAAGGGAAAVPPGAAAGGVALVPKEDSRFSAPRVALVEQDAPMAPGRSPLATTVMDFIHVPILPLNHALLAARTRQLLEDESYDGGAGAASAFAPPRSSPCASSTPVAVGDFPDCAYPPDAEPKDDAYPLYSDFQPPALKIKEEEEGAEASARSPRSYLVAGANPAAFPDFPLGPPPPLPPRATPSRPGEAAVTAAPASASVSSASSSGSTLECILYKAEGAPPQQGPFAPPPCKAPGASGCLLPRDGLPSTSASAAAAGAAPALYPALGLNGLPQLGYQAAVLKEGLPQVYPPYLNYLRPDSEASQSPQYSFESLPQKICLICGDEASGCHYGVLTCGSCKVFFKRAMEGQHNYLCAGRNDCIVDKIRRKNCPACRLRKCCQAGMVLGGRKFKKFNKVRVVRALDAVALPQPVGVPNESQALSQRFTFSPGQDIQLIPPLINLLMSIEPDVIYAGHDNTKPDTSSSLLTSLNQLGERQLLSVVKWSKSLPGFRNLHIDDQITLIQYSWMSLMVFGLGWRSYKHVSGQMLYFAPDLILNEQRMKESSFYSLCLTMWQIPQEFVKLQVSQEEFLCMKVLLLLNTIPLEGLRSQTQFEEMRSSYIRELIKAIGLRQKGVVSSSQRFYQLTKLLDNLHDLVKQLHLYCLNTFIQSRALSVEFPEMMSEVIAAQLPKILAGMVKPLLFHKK
Sequence of Cytochrome P450 2C19 (Homo sapiens) (P33261 whole entry, looked up): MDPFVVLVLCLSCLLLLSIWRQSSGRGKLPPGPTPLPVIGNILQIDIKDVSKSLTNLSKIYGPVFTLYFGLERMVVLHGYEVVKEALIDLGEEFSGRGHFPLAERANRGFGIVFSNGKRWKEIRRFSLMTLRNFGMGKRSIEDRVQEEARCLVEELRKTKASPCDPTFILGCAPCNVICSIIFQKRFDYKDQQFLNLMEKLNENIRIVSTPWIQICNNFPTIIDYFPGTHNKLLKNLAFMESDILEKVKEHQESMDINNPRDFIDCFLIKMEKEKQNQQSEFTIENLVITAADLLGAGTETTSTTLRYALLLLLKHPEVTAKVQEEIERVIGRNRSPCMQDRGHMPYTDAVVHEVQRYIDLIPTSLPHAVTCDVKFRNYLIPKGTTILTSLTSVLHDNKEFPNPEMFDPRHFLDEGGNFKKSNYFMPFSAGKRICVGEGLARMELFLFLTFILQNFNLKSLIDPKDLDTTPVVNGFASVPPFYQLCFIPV
Sequence of Cytochrome P450 2D6 (Homo sapiens) (P10635 whole entry, looked up): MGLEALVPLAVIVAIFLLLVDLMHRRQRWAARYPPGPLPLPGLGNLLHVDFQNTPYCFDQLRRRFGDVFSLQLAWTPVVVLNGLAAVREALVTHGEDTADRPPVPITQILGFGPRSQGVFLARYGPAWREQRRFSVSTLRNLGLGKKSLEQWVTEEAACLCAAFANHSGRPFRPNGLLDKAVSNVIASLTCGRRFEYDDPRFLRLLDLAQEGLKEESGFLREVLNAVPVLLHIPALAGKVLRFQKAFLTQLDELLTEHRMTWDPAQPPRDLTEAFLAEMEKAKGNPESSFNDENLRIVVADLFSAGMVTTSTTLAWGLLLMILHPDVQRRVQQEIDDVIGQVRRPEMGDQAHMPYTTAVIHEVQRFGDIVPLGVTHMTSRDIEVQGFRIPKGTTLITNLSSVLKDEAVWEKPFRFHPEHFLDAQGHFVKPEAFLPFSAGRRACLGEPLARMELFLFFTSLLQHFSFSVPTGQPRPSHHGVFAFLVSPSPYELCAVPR
Sequence of Thyrotropin-releasing hormone receptor (Homo sapiens) (P34981 whole entry, looked up): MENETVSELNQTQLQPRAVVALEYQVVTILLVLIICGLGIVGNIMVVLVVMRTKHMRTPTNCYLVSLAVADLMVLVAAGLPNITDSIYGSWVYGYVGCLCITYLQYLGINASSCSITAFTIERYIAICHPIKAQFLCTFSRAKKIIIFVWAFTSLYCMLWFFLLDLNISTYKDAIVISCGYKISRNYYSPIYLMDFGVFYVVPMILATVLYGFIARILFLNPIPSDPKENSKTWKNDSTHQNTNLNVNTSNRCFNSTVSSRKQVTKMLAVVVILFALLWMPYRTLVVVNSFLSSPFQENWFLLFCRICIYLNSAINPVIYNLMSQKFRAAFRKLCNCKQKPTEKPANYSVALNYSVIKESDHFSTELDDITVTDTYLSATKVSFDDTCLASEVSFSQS
Sequence of Cytochrome P450 2C9 (Homo sapiens) (P11712 whole entry, looked up): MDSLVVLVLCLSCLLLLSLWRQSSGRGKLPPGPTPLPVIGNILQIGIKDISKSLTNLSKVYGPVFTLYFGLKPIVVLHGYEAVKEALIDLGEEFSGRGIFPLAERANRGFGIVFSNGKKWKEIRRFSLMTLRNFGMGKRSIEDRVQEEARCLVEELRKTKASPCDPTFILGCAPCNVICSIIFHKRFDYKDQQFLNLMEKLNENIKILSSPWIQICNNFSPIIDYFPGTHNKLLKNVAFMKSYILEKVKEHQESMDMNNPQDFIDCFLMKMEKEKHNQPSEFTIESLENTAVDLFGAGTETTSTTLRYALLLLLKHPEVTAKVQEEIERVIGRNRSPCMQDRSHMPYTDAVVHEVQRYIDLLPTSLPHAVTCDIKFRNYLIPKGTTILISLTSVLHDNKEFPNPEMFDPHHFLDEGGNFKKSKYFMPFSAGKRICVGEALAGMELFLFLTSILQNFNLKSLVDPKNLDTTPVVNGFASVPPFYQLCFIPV

CC(C)(C)C1=CC(=O)C=C(C(C)(C)C)C1=O
active: Potency [16] 3.17 µM
inactive: Potency [1] | Potency [2] | Potency [3] | Potency [4] | Potency [5] | Potency [6] | Potency [7] | Potency [8] | Potency [9] | Potency [10] | Potency [11] | Potency [12] | Potency [13] | Potency [14] | Potency [15]

O=C(O)CC(=O)O
inactive: Potency [1] | Potency [2] | Potency [3] | Potency [4] | Potency [5] | Potency [6] | Potency [7] | Potency [8] | Potency [9] | Potency [10] | Potency [11] | Potency [12] | Potency [13] | Potency [14] | Potency [16] | Potency [17]
active: Potency [15] 71.2 µM

CCCCCCCC/C=C\CCCCCCCC(=O)N(C)CC(=O)O
inactive: Potency [4] | Potency [5] | Potency [6] | Potency [7] | Potency [8] | Potency [9] | Potency [10] | Potency [12] | Potency [13] | Potency [14] | Potency [15] | Potency [16]
active: Potency [1] 24.3 µM | Potency [2] 68.6 µM | Potency [3] 68.6 µM | Potency [11] 68.6 µM | Potency [17] 44.8 µM

CCCCCCCC(=O)OCC
inactive: Potency [1] | Potency [2] | Potency [3] | Potency [4] | Potency [5] | Potency [6] | Potency [7] | Potency [8] | Potency [9] | Potency [10] | Potency [11] | Potency [12] | Potency [13] | Potency [14] | Potency [15] | Potency [16] | Potency [17]

Cc1cc(C)c(C=O)c(C)c1
inactive: Potency [1] | Potency [2] | Potency [3] | Potency [4] | Potency [5] | Potency [6] | Potency [7] | Potency [8] | Potency [9] | Potency [10] | Potency [11] | Potency [12] | Potency [13]
active: Potency [14] 43.3 µM

CCN1CCN(c2cc(-c3ccc(F)cc3)c3c(n2)CCCCCC3)CC1
active: Potency [15] 6.74 µM
inactive: activity change, negative = inhibition [1] -13.2% [at 18.9 µM] | activity change, negative = cytotoxicity [2] 1.1% [at 18.9 µM] | activity change, negative = cytotoxicity [3] 2.26% [at 19 µM] | viability change, negative = cytotoxic [4] 0.113% [at 15.8 µM] | activity change, negative = cytotoxicity [5] -0.583% [at 15.8 µM] | activation [6] -2.06% [at 15.8 µM] | activity, negative = inhibition [7] 1.24% [at 10.5 µM] | activation [8] 0.262% [at 11.8 µM] | activity change, negative = cytotoxicity [9] 0.184% [at 19 µM] | caspase activation [10] 0.316% [at 19 µM] | activity change, negative = cytotoxicity [11] 0.368% [at 19 µM] | caspase-3/7 activation [12] 1.46% [at 19 µM] | activity change, negative = cytotoxicity [13] -1.31% [at 19 µM] | activation [14] -23.7% [at 19 µM] | activity change, negative = inhibition [16] -2.56% [at 23.6 µM] | activity change, negative = inhibition [17] -5.46% [at 23.6 µM]

NCCCCCCNCCCCCCN
inactive: Potency [1] | Potency [2] | Potency [3] | Potency [4] | Potency [5] | Potency [6] | Potency [7] | Potency [8] | Potency [9] | Potency [10] | Potency [11] | Potency [12] | Potency [13] | Potency [14] | Potency [16] | Potency [17]
active: Potency [15] 4.94 µM

O=C=NCc1cccc(CN=C=O)c1
active: Potency [17] 6.74 µM
inactive: activity change, negative = inhibition [1] 0.417% [at 18.9 µM] | activity change, negative = cytotoxicity [2] -11.8% [at 18.9 µM] | activity change, negative = cytotoxicity [3] -1.39% [at 19 µM] | viability change, negative = cytotoxic [4] -4.21% [at 15.8 µM] | activity change, negative = cytotoxicity [5] -12.3% [at 15.8 µM] | activation [6] 3.26% [at 15.8 µM] | activity, negative = inhibition [7] 1.76% [at 10.5 µM] | activation [8] -0.119% [at 11.8 µM] | activity change, negative = cytotoxicity [9] 4.21% [at 19 µM] | caspase activation [10] -0.106% [at 19 µM] | activity change, negative = cytotoxicity [11] 0.691% [at 19 µM] | caspase-3/7 activation [12] -0.138% [at 19 µM] | activity change, negative = cytotoxicity [13] 9.74% [at 19 µM] | activation [14] 2.53% [at 19 µM] | activity change, negative = inhibition [15] -24.5% [at 23.6 µM]

C=CC/C=C/C/C=C/C/C=C/C
inactive: Potency [1] | Potency [2] | Potency [3] | Potency [4] | Potency [5] | Potency [6] | Potency [7] | Potency [8] | Potency [9] | Potency [10] | Potency [11] | Potency [12] | Potency [13] | Potency [14] | Potency [15] | Potency [16] | Potency [17]

CCCCCCCCC(C)=O
inactive: Potency [1] | Potency [2] | Potency [3] | Potency [4] | Potency [5] | Potency [6] | Potency [7] | Potency [8] | Potency [9] | Potency [10] | Potency [11] | Potency [12] | Potency [13] | Potency [14] | Potency [15] | Potency [16] | Potency [17]

Cc1cc(=O)[nH]c(=O)[nH]1
inactive: Potency [1] | Potency [2] | Potency [3] | Potency [4] | Potency [5] | Potency [6] | Potency [7] | Potency [8] | Potency [9] | Potency [10] | Potency [11] | Potency [12] | Potency [13] | Potency [14] | Potency [15] | Potency [17]

CC1(C)COCN1
inactive: Potency [1] | Potency [2] | Potency [3] | Potency [4] | Potency [5] | Potency [6] | Potency [7] | Potency [8] | Potency [9] | Potency [10] | Potency [11] | Potency [12] | Potency [13] | Potency [14] | Potency [15] | Potency [16] | Potency [17]

CCCC(O)C(O)CO (configuration not stated)
inactive: Potency [1] | Potency [2] | Potency [3] | Potency [4] | Potency [5] | Potency [6] | Potency [7] | Potency [8] | Potency [9] | Potency [10] | Potency [11] | Potency [12] | Potency [13] | Potency [14] | Potency [15] | Potency [16] | Potency [17]

COc1cccc(OC)c1O
inactive: Potency [1] | Potency [2] | Potency [3] | Potency [4] | Potency [5] | Potency [6] | Potency [7] | Potency [8] | Potency [9] | Potency [10] | Potency [11] | Potency [12] | Potency [13] | Potency [14]
active: Potency [15] 6.33 µM | Potency [16] 39.9 µM | Potency [17] 35.6 µM
